Data on 10 molecules can be found in PubChem BioAssay (Tox21).

Several values for one entry are separate records, joined by “and”; a condition that tells them apart may be missing. Identical values can stand only once. Records with an inconclusive call do not appear. More than one record can exist for a structure, and the calls need not agree. Activity calls are given as the source filed them. Unless noted, calls follow the shape of the dose curve; as a rule, active = well fitted curve in the direction sought with a large enough effect in the repeat runs; inconclusive = weak or mixed curves; inactive = no such curve, though single readings can be large; an effect the other way counts as inactive or inconclusive.

A short description of assay [1]: qHTS assay to identify small molecule agonists of the vitamin D receptor (VDR) signaling pathway - cell viability counter screen (AID 743224). Also: nearly all actives have a fitted effect of over 50% in size. Also: potency is read from the fitted curve at half-maximal effect. The essentials:
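Here cell health was gauged by luminescent ATP detection (CellTiter-Glo, 30 min RT) in VDR-bla cells that had been incubated with test compounds for 16 h at 37C and 5% CO2.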

A short description of assay [2]: qHTS assay to identify small molecule antagonists of the vitamin D receptor (VDR) signaling pathway - cell viability counter screen (AID 743225). Also: nearly all actives have a fitted effect of over 50% in size. Also: potency is read from the fitted curve at half-maximal effect. Put shortly:
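Same-well multiplex: following 16 h treatment of HEK 293T cells carrying a UAS-driven beta-lactamase reporter with compound and agonist (3 nM final), and a 2 h FRET substrate step, CellTiter-Glo was added and luminescence read after 30 min.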

The nature of assay [3]: qHTS assay to identify small molecule agonists of the NFkB signaling pathway - cell viability counter screen (AID 1159515; calls by dose curve; also: series mostly up to about 61 µM; % is scaled to controls: 0 for no effect and ±100 for the full control effect; nearly all actives have a fitted effect of over 55% in size). Put shortly: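 5 hr compound treatment of NFkB-bla ME-180 cells (2,000/well, seeded overnight beforehand), followed by reporter substrate for 1.5 hr. CellTiter-Glo added afterward; luminescence after 30 min RT.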
For orientation: In qHTS, concentration-response curves come from the screen itself.

The target of assay [4] is Nuclear receptor ROR-gamma (Homo sapiens) (UniProt P51449). Kind of assay: qHTS assay to identify small molecule antagonists of the retinoid-related orphan receptor gamma (ROR-gamma) signaling pathway (AID 1159521; also: potency is read from the fitted curve at half-maximal effect; nearly all actives have a fitted effect of over 50% in size). Put shortly:
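Inducible-expression reporter assay: doxycycline (1 uM final) switched on RORγ in CHO cells bearing a ROR response element-luciferase construct, with test compounds present from 2 h beforehand. Decreased luminescence after 16 h defined antagonist activity.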

Assay [5] can be described thus: qHTS assay to identify small molecule agonists of the AP-1 signaling pathway - cell viability counter screen (AID 1159525; calls by dose curve; also: nearly all actives have a fitted effect of over 55% in size; also: potency is read from the fitted curve at half-maximal effect). The essentials:
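ME-180 AP-1-bla, 2500 cells/well, Opti-MEM + 0.5% dialyzed FBS; overnight 37 °C; cpd 15-pt titration, 5 h 37 °C; CellTiter-Glo 30 min RT; luminescence read; normalised to TOAB and DMSO controls.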

Assay [6] in a line: qHTS assay to identify small molecule agonists of the RXR signaling pathway - cell viability counter screen (AID 1159529). Also: nearly all actives have a fitted effect of over 50% in size. Also: potency is read from the fitted curve at half-maximal effect. Put shortly:
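Counter screen: CellTiter-Glo luminescence. Cells: RXR-alpha-UAS-bla HEK 293T. Medium: 2% charcoal-stripped FBS. Treatment: 16 h, 37 C. Reagent incubation: 30 min, RT.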

The nature of assay [7]: qHTS assay to identify small molecule antagonists of the retinoic acid receptor (RAR) signaling pathway (AID 1159552; also: nearly all actives have a fitted effect of over 50% in size; also: potency is read from the fitted curve at half-maximal effect; as to activity, negative = inhibition: % is scaled to controls: 0 for no effect and ±100 for the full control effect). Put shortly:
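Antagonism of retinol-induced RARE reporter activity was measured in C3RL4 cells. Exposure to compounds and 1 uM final retinol lasted 6 hr at 37 C, with luminescence as endpoint.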

Assay [8] is described as follows: qHTS assay to identify small molecule agonists of the retinoic acid receptor (RAR) signaling pathway (AID 1159553). Also: % is scaled to controls: 0 for no effect and ±100 for the full control effect. The essentials: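 Activation of retinol signaling was monitored via a RARE luciferase reporter in C3RL4 cells. After 6 hr compound treatment at 37 C, detection reagent was added for 30 min at room temperature before luminescence reading.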
Assay [9] is described as follows: qHTS assay to identify small molecule antagonists of the estrogen related receptor (ERR) signaling pathway from Tox21 library - cell viability counter screen (AID 1224834). Also: nearly all actives have a fitted effect of over 30% in size. Also: potency is read from the fitted curve at half-maximal effect. Put shortly: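 CellTiter-Fluor fluorescence measured; ERR cells; 17.5 h compound incubation at 37 C; 30 min reagent step.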
Assay [10] addresses Luciferin 4-monooxygenase (Photinus pyralis) (UniProt P08659). Kind of assay: qHTS assay to identify small molecule inhibitors of firefly luciferase (AID 1224835). Also: nearly all actives have a fitted effect of over 25% in size. Also: potency is read from the fitted curve at half-maximal effect. As to activity change, negative = inhibition: series mostly up to about 120 µM; % is scaled to controls: 0 for no effect and ±100 for the full control effect. The essentials: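 Quantitative HTS format; KM concentrations of both substrates. Purified P. pyralis FLuc activity quantified from luminescence images.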
Assay [11] in a line: qHTS assay to identify small molecule antagonists of the retinoid-related orphan receptor gamma (ROR-gamma) signaling pathway - cell viability counter screen (AID 1159520). Also: nearly all actives have a fitted effect of over 50% in size. Also: potency is read from the fitted curve at half-maximal effect. Put shortly:
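Tet-on ROR gamma CHO cells (1,000/well) were plated 4 hr, given compounds in DMSO for 2 hr at 37 C, then induced with 1 uM final doxycycline for 16 hr. Viability was read as ATP by CellTiter-Glo luminescence after 30 min.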

Assay [12] is described as follows: qHTS assay to identify small molecule antagonists of the retinoid acid receptor (RAR) signaling pathway - cell viability counter screen (AID 1159551). Also: % is scaled to controls: 0 for no effect and ±100 for the full control effect; nearly all actives have a fitted effect of over 35% in size. The essentials:
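Seed C3RL4 cells; next day add compound, then retinol to 1 uM final; incubate 6 h at 37 C; add CellTiter-Glo; read luminescence after 30 min at RT.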

Assay [13] deals with Retinoic acid receptor RXR-alpha (Homo sapiens) (UniProt P19793). Kind of assay: qHTS assay to identify small molecule agonists of the RXR signaling pathway (AID 1159527; calls by dose curve; also: nearly all actives have a fitted effect of over 35% in size; also: potency is read from the fitted curve at half-maximal effect). Put shortly:
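Compounds in DMSO were added to RXR-alpha-UAS-bla HEK 293T cells kept in 2% charcoal-stripped serum, and incubated 16 hr at 37 C with 5% CO2. Reporter signal came from a 2 hr B/G FRET substrate step.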

Assay [14] can be described thus: qHTS assay to identify small molecule agonists of the AP-1 signaling pathway (AID 1159526; calls by dose curve; also: % is scaled to controls: 0 for no effect and ±100 for the full control effect).

Chain of Luciferin 4-monooxygenase (Photinus pyralis) (P08659 whole entry, looked up): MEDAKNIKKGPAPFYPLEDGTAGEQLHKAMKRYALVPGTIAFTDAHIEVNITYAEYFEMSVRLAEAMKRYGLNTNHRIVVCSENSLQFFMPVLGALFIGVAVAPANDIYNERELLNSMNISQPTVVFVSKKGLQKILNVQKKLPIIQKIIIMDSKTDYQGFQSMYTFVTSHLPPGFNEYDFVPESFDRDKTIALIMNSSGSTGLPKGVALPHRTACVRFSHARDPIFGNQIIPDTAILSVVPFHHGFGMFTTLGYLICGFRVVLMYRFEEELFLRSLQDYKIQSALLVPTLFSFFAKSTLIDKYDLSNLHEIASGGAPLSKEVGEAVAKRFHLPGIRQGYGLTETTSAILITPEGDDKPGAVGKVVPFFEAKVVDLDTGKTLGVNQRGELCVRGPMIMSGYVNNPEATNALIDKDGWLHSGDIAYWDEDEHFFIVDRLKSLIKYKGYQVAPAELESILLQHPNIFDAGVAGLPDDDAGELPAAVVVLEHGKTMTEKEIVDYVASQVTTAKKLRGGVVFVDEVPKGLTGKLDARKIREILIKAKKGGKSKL
Chain of Retinoic acid receptor RXR-alpha (Homo sapiens) (P19793 whole entry, looked up): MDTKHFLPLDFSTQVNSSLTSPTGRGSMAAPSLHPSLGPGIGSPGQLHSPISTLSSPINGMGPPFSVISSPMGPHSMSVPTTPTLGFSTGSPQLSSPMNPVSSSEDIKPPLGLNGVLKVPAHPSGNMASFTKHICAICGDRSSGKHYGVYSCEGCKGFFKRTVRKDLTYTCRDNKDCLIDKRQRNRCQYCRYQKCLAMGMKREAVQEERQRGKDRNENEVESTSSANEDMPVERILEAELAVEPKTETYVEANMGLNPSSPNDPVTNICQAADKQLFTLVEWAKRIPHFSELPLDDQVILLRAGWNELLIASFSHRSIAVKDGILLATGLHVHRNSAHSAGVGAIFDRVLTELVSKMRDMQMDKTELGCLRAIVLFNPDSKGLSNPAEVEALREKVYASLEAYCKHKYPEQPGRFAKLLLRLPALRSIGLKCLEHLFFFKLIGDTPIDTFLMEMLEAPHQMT

For `Oc1ccc(Cl)cc1Sc1cc(Cl)ccc1O`, the Potency in assay [1] was 21.8 µM (active) and 23.7 µM (active); in [2] it was 30.8 µM (active); in assay [4], 19.3 µM (active) and 13.3 µM (active); in [5], 54.8 µM (active) and inactive; in [6], 43.6 µM (active); in [7] it was 26.6 µM (active). Further, the Potency in [9] was 30.6 µM (active) and 26.6 µM (active). For the same molecule, the Potency result in assay [3], in assay [8] and in assay [10] was “inactive” in each case.

As for `O=c1[nH]sc2cc(Cl)ccc12`, the Potency in assay [1] is 29.8 µM (active); in assay [11], 26.6 µM (active); in assay [6], 26.8 µM (active); in assay [10], 17.4 µM (active). Besides, the Potency result in assay [3], in [7] and in [9] was “inactive” each time.

`O=C(OC[C@H]1O[C@@H](OC(=O)c2cc(O)c(O)c(OC(=O)c3cc(O)c(O)c(O)c3)c2)[C@H](OC(=O)c2cc(O)c(O)c(OC(=O)c3cc(O)c(O)c(O)c3)c2)[C@@H](OC(=O)c2cc(O)c(O)c(OC(=O)c3cc(O)c(O)c(O)c3)c2)[C@@H]1OC(=O)c1cc(O)c(O)c(OC(=O)c2cc(O)c(O)c(O)c2)c1)c1cc(O)c(O)c(OC(=O)c2cc(O)c(O)c(O)c2)c1`: the Potency entry in [3] and in assay [8] was “inactive” each time. Also, the activity, negative = cytotoxicity in assay [11] is -4.77% [at 19 µM] (inactive). Moreover, the viability change, negative = cytotoxic in assay [5] is 1.96% [at 15.8 µM] (inactive). The results for the activity change, negative = cytotoxicity in [6] and in assay [12] were 11.4% [at 15.8 µM] (inactive) and -3.41% [at 19 µM] (inactive), respectively. For the same molecule, in assay [7], the activity, negative = inhibition is 22.4% [at 19 µM] (inactive). Further, the Potency in [9] was 16.5 µM (active). In assay [10], the activity change, negative = inhibition was -18.6% [at 23.6 µM] (inactive).

`C/C(=C(/OCCOc1ccc(Cl)cc1)c1ccc(Cl)cc1Cl)n1ccnc1`: the Potency entry in assay [2], in assay [3], in assay [11], in assay [5], in [13] and in [6] was “inactive” each time. Also, the Potency result in assay [12], in [7] and in [9] was “inactive” throughout.

Take `CCCC(=O)OC[C@@H](OC(=O)CCC)[C@@H](OC(=O)CCC)[C@H](Cn1c2nc(=O)[nH]c(=O)c-2nc2cc(C)c(C)cc21)OC(=O)CCC`: the Potency entry in assay [1], in assay [2], in [3], in [11], in [5] and in assay [6] was “inactive” each time. In addition, the Potency result in [12], in [7] and in [10] was “inactive” in each case.

In the case of `OCCCCCCCCCCCCBr`, the Potency entry in assay [2], in assay [3], in [5], in [14], in assay [12] and in assay [7] was “inactive” throughout. The Potency entry in assay [8] and in assay [10] was “inactive” each time. Moreover, the Potency in assay [4] was 62.1 µM (active).

Regarding `Fc1ccc([C@@H]2CCNC[C@H]2COc2ccc3c(c2)OCO3)cc1`, the Potency entry in assay [3], in [11], in assay [5], in assay [6], in assay [12] and in [8] was “inactive” each time. For the same molecule, the Potency result in assay [10] is “inactive”.

For the molecule `NNc1nc(-c2ccc(N)cc2)cs1`, the Potency entry in [1], in assay [2], in assay [3], in assay [11], in assay [5] and in assay [6] was “inactive” in each case. The Potency in [9] was 54.5 µM (active); in [10] it was 35.6 µM (active).

Take `CC1(C)CCC(C)(C)c2cc(C(=O)Nc3ccc(C(=O)O)cc3)ccc21`: the Potency result in [3], in [5], in assay [14], in assay [6], in assay [12] and in assay [9] was “inactive” in each case. The Potency in assay [4] was 61.1 µM (active); in assay [13], 4.36 µM (active); in [10], 79.6 µM (active).

As for `Cc1[nH]cnc1C[C@H]1CCc2c(C)c3ccccc3n2C1=O`, the Potency entry in [1], in [2], in assay [3], in assay [5] and in assay [8] was “inactive” each time. The Potency is 23.7 µM (active) in assay [4], 19 µM (active) in assay [6] and 47.4 µM (active) in assay [9].
